From PubChem BioAssay (Tox21) come the findings set out here.

A number with no mark means an inactive call. The source made the active and inactive calls. Calls come from the whole dose curve; as a rule, active = well fitted curve in the direction sought with a large enough effect in the repeat runs; inconclusive = weak or mixed curves; inactive = flat fitted curve, though single readings scatter.
% is set by controls: 0 for no effect and ±100 for the full control effect.

A short description of this assay: qHTS assay to test for compound auto fluorescence at 535 nm (green) in HEK293 cell free culture (AID 720682). The following applies: cell-free medium, green autofluorescence 485/535 nm, stronger effect = higher value; series mostly up to 91.3 µM; activity change: at the top concentration. From the text:
U.S. Tox21 Program National Center for Advancing Translational Sciences [NCATS] NIH Chemical Genomics Center [NCGC] U.S. Environmental Protection Agency [EPA] National Institutes of Environmental Health Sciences [NIEHS] National Toxicology Program [NTP] U.S. Food and Drug Administration [FDA] Tox21 Assay Overview: Compound auto fluorescence often interferes with screening of the compound library against various biological targets and signaling pathways. Some of these compounds may have fluorophoric properties. Such properties may interfere with the assay outputs resulting in false positives and/or negatives. To decrease such complications and ensure the compound activities are relevant in terms of biological response, the Tox21 10K compound library was screened for auto fluorescence. From the fluorophores used as reporter signals in our screening assays, the auto fluorescence equivalencies of compounds against three fluorophores have been evaluated: Triamterene, Fluorescein and Rose Bengal sodium for blue, green and red fluorescence, respectively. The fluorescence intensities were measured using Excitation/Emission wavelengths at 405/460nm, 485/535nm and 540/590nm for blue, green and red labels, respectively. This assay includes the green fluorescence data.
Tox21 Assay Protocol Summary: 5 uL of culture medium (DMEM containing 10% FBS) per well was dispensed into black wall/clear bottom 1536-well plates using a Multidrop Combi Dispenser (ThermoFisher Scientific, Waltham, MA). After 23 nL compound or DMSO vehicle was transferred into assay plate by a pintool work station (Kalypsys, San Diego, CA), fluorescence intensities in the assay plates were measured by an Envision (PerkinElmer, Shelton, CT) plate reader using three labels for measuring blue, green and red fluorescence at […] 460, 535 and 590nm respectively.
Regarding `COc1ccc2cc(CCC(C)=O)ccc2c1`, the activity change was -0.0416% [at 18.6 µM]. For the compound `Cc1ccc2cccnc2c1`, the “activity change” value was 0.0028%. As to `CC(C)(C)NCC(O)COc1cccc2c1CCC(=O)N2` (stereo not given), the activity change was -0.0136% [at 18.6 µM]. Same read-out and setting: with `C=CC(=O)OCCOCCOCC` the figure was 0.142%; with `COc1cc(C(=O)NC2CCCNC2)cc(OC)c1OC` (stereo not given), 0.0498% [at 46 µM]; with `O=C[C@@H](O)[C@H](O)[C@H](O)CO`, 0.0439%. The same measure, in the same setting: the figure for `CC1(C)S[C@@H]2[C@H](NC(=O)Cc3ccccc3)C(=O)N2[C@H]1C(=O)O` (tested in a mixture with another compound) is 0.0137% [at 46 µM]; for `CC/C=C\CCOC(=O)c1ccccc1` it is -0.0862%; for `C=CCOC(=O)CCCCCCCC` it is 0.0276%. With `CN(C)CCCN(C)C`, the activity change was -0.2% [at 3.72 µM]. Turning to `O=C(O)/C=C(\CC(=O)O)C(=O)O`, the “activity change” value was -0.122% [at 46 µM]. For `C[C@@H]1NC(=O)[C@@H](N)CNC(=O)[C@H](C2CCNC(N)=N2)NC(=O)/C(=C/NC(N)=O)NC(=O)[C@H](CNC(=O)C[C@@H](N)CCCN)NC1=O` (stereo not given in full), the result was inactive. `CC(=O)SC[C@@H](C)C(=O)N1CCC[C@H]1C(=O)N[C@@H](Cc1ccccc1)C(=O)O`: the “activity change” value is -0.1% [at 46 µM].

As to `Cc1ccc(N)nc1`, the “activity change” value is -0.0516%. In the case of `NS(=O)(=O)c1cc2c(cc1C(F)(F)F)NCNS2(=O)=O`, the activity change was 0.0709% [at 18.6 µM].

Take `O=S(=O)(O)c1ccc(Cl)cc1`: the “activity change” value was -0.182%. For the compound `C/C=C(\C)C=O`, the “activity change” value was 0.0271%. Same read-out and setting: the figure for `Cc1cc(N)no1` is 0.237% [at 95.7 µM]; for `CCO[Si](CC(C)C)(OCC)OCC` it is -0.0055%. Regarding `CCCCCCCOC(C)=O`, the “activity change” value was 0.0303%. For the compound `Cc1cc(O)c(Cl)cc1C`, the “activity change” value is 0.0701%. With `N=C(N)N`, the “activity change” value was 0.0451% [at 46 µM]. On to `Cc1cccc(N)n1`, for which the “activity change” value is -0.0429% [at 95.7 µM].

As to `COc1ccc(Cl)cc1C`, the “activity change” value was 0.0162% [at 95.7 µM]. In the case of `CC(C)(C)OC(=O)c1ccccc1C(=O)O`, the “activity change” value is 0.0275%. On the same count and under the same terms, with `C=CCN(CC=C)CC=C` the figure was 0.0197%.

Turning to `CNC(C)=O`, the “activity change” value is -0.0212%. Regarding `CC(C)(C)c1ccc(N)cc1`, the “activity change” value is -0.384%. Take `CCCCCCCC(=O)N(C)C`: the “activity change” value is -0.0415%.

As for `C=CC(C)(CCC=C(C)C)OC(=O)C(C)C` (stereo not given), the “activity change” value is 0.0746%. On the same count and under the same terms, the figure for `Nc1nc(Cl)cc(Cl)n1` is -0.0186%; for `CN(C)CCc1c[nH]c2ccc(C[C@H]3COC(=O)N3)cc12` it is 0.038% [at 46 µM]; for `C=C(C)C(=O)OCCOC1CC2CC1C1C=CCC21` (stereo not given) it is -0.0256% [at 95.7 µM]. For the compound `CC(=O)OC/C=C(/C)CCC=C(C)C`, the “activity change” value is 0.0799%. In the case of `CC(C)(O)CCCC1=CCC(C=O)CC1` (stereo not given), the “activity change” value is -0.065% [at 95.7 µM].

Consider `Cc1cc(C)c(N)c(Cl)c1`, for which the “activity change” value was 0.0351%. For the compound `O=Cc1ccc(C(=O)O)cc1`, the “activity change” value was -0.0722% [at 95.7 µM]. The same measure, in the same setting: the figure for `CC(C)(Sc1cc(C(C)(C)C)c(O)c(C(C)(C)C)c1)Sc1cc(C(C)(C)C)c(O)c(C(C)(C)C)c1` is 0.0049% [at 18.6 µM]; for `Cc1ccc(S(=O)(=O)NC(=O)NN2CC3CCCC3C2)cc1` (stereo not given) it is -0.0097% [at 18.6 µM].

With `C/C=C/C(=O)CCCC`, the “activity change” value is -0.0117%.
